Inconclusive results are not listed. Entries that show only a call come without a potency. Calls of active or inactive are those of the source. Calls come from the whole dose curve; as a rule, active = well fitted inhibition curve with a large enough effect; inconclusive = small, poorly fitted or top-dose-only effect; inactive = flat fitted curve, though single readings scatter.
Potency is the fitted concentration of half-maximal effect.

Chain of Dual specificity protein kinase CLK4 (Homo sapiens) (Q9HAZ1 whole entry, looked up): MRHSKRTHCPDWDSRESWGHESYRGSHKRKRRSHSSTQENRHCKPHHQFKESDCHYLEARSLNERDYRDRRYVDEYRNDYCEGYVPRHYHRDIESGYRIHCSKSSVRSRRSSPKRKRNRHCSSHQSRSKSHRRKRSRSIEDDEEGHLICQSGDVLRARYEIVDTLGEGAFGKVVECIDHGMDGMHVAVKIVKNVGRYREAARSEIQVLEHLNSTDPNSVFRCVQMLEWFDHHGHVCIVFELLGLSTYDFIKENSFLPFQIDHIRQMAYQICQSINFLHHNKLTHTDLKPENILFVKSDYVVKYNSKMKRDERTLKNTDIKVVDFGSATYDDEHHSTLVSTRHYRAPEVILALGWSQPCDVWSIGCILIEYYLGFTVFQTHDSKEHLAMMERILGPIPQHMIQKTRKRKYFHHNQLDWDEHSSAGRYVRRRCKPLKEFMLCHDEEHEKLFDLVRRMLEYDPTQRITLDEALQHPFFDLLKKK

The target of this experiment is Dual specificity protein kinase CLK4 (Homo sapiens) (UniProt Q9HAZ1). Description: qHTS Assay for Inhibitors of CDC-like Kinase 4 (ADP-FP Assay) (AID 1795). Note: nearly all actives have a fitted effect of over 60% in size. The conditions noted are these: Transcreener ADP fluorescence polarization; series mostly up to 50 µM. The procedure:
NIH Molecular Libraries Probe Production Centers Network [MLPCN] NIH Chemical Genomics Center [NCGC] MLPCN Grant: 1R03MH084827-01 Assay Submitter (PI): Tom Misteli NCGC Assay Overview: Clk4 (Invitrogen cat # PV3839) was assayed using ATP and the RS repeat peptide (AnaSpec cat # 61722) as substrates using Transcreener (trade mark), a competitive fluorescence polarization (FP) assay. For the present assay, we used the Orange TranscreenerTM ADP2 (BellBrooks Labs, Madison, Wis) detection system to monitor ADP production in the kinase reaction. […] This allows the ADP tracer to freely rotate leading to a decrease in the observed FP value. The amount of ADP produced can then be calculated using a calibration curve. The positive control for the assay was TG003 (Sigma-Aldrich, cat # 300801-52-9) which is a Clk4 inhibitor [2].
NCGC Assay Protocol Summary: Two uL/well of substrate-buffer solution (100 uM RS peptide, 1 uM ATP, 25 mM Tris pH7.5, 10 mM MgCl2, 0.5 mM EGTA, 2.5 mM DTT, 0.01% Triton X-100 final concentration) was dispensed into 1,536-well assay plates (Greiner, solid black medium-binding plates) with Aurora Discovery BioRAPTR Flying Reagent Dispenser (FRD; Beckton-Dickenson). Using a Kalypsys pin tool equipped with a 1,536-pin tool, 23 nL of compound solution was transferred to the assay plate. Two uL/well Clk4-buffer solution (6.25 nM Clk4, 25 mM Tris pH 7.5, 10 mM MgCl2, 0.5 mM EGTA, 2.5 mM DTT, 0.01% Triton X-100, final concentration) was then added using the FRD yielding a total kinase reaction volume of 4 uL/ well. Then 4 uL/well of detection mixture (4 nM orange fluorescent tracer, 1 ug/mL ADP antibody, final concentration) was then added after an hour and the polarization signal was measured using the EnVision plate reader (PerkinElmer, Waltham, MA) after 30 min of room temperature incubation using the following filters and program settings: BODIPY TMR FP dual Enh mirror (barcode 682); BODIPY-TMR 531 (barcode 105) excitation; BODIPY-TMR FP P/S polarized 595 nm filters (barcodes 210 and 211, respectively); 100% light; 150 flashes; 1.35 G-factor; Detector gains were 685 for the 1st detector; 630 for the 2nd detector.
As to `CN(C)c1ncc2ncc(=O)n(C3CC3)c2n1`, the Potency result is “inactive”.

Consider `COc1cccc(Cn2c(=O)cnc3cnc(Oc4ccccc4)nc32)c1`, for which the Potency result is “inactive”.

Turning to `CNc1cc(-c2c(C)noc2C)ncn1`, the Potency result was “inactive”.

`CN(Cc1ccco1)c1ncnc2ccc(-c3ccccc3Cl)cc12`: the Potency is 4470 nM (active).

Take `c1cncc(-c2cncnc2NC2CCNCC2)c1`: the Potency result is “inactive”.

On to `COc1ccc(CNc2ncnc3ccc(-c4ccccc4OC)cc23)c(OC)c1`, for which the Potency result was “inactive”.

For the molecule `O=c1c(-c2ccc(F)cc2)nc2cnc(Oc3cccc(Cl)c3)nc2n1C1CC1`, the Potency entry was “inactive”.

As to `N#CCCn1c(=O)c(-c2ccc(F)cc2)nc2cnc(N3CCOCC3)nc21`, the Potency result was “inactive”.

In the case of `COc1ccc(-n2c(=O)c(-c3cccs3)nc3cnc(N4CCOCC4)nc32)cc1`, the Potency entry was “inactive”.

With `O=c1c(CCc2ccccc2)nc2cnc(N3CCNCC3)nc2n1C1CC1`, the Potency entry was “inactive”.

`COc1ccc(-c2nc3cnc(N4CCOCC4)nc3n(C)c2=O)cc1`: the Potency entry was “inactive”.

As for `CNc1cc(-c2ccccc2CN(C)C)ncn1`, the Potency entry was “inactive”.

For `Cc1cnc(CNc2ccnc(-c3ccccc3C(F)(F)F)n2)cn1`, the Potency result was “inactive”.

For the molecule `N#Cc1ccccc1-c1nc(NCCN2CCOCC2)c2ccccc2n1`, the Potency result is “inactive”.

For the molecule `O=c1c(-c2cccs2)nc2cnc(N3CCOCC3)nc2n1Cc1cccs1`, the Potency entry was “inactive”.

Consider `COc1ccc(Oc2ncc3nc(-c4cn(C)c5ccccc45)c(=O)n(C4CC4)c3n2)cc1`, for which the Potency entry was “inactive”.

Regarding `Cc1noc(C)c1-c1cncnc1NCCN1CCOCC1`, the Potency result is “inactive”.

Turning to `O=c1c(-c2ccccc2)nc2cnc(N3CCNCC3)nc2n1-c1ccccc1`, the Potency result is “inactive”.

Take `Cc1ccccc1-c1cc(NCCN2CCOCC2)ncn1`: the Potency result was “inactive”.

As to `O=c1c(-c2ccc(Cl)cc2)nc2cnc(N3CCOCC3)nc2n1-c1ccccc1`, the Potency entry was “inactive”.

As to `Cc1noc(C)c1-c1ccc2ncnc(NCc3cccnc3)c2c1`, the Potency was 794 nM (active).

Regarding `CCNc1ncc2nc(-c3cn(C)c4ccccc34)c(=O)n(-c3ccccc3)c2n1`, the Potency entry is “inactive”.

As to `Cn1cc(-c2nc3cncnc3n(Cc3ccc(F)cc3)c2=O)c2ccccc21`, the Potency result was “inactive”.

Take `COc1ccc(-n2c(=O)c(-c3ccc(F)cc3)nc3cnc(N4CCOCC4)nc32)cc1`: the Potency result is “inactive”.

Take `Cc1cnc(CNc2ncncc2-c2cccnc2)cn1`: the Potency result was “inactive”.

Consider `Cn1c(=O)c(-c2ccc(Cl)cc2)nc2cnc(Oc3cccc(Cl)c3)nc21`, for which the Potency result is “inactive”.

Take `N#Cc1cccc(-c2nc3cnc(Oc4cccc(Cl)c4)nc3n(C3CC3)c2=O)c1`: the Potency entry was “inactive”.

In the case of `Fc1ccc(Nc2ncncc2-c2ccoc2)cc1`, the Potency is 5010 nM (active).

For `c1nc(N2CCNCC2)c2cc(-c3ccoc3)ccc2n1`, the Potency was 708 nM (active).

For the molecule `COc1cccc(Cn2c(=O)c(-c3cn(C)c4ccccc34)nc3cnc(N4CCNCC4)nc32)c1`, the Potency result was “inactive”.

On to `COc1ccc(Oc2ncc3nc(C)c(=O)n(C[C@H]4CCCO4)c3n2)cc1`, for which the Potency result is “inactive”.

Consider `COc1ccc(-c2nc3cnc(N4CCN(C)CC4)nc3n(Cc3ccc(F)cc3)c2=O)cc1`, for which the Potency result is “inactive”.

As to `c1csc(CNc2ccnc(-c3ccoc3)n2)c1`, the Potency result was “inactive”.

Regarding `COc1ccc(Oc2ncc3nc(CCc4ccccc4)c(=O)n(C[C@H]4CCCO4)c3n2)cc1`, the Potency entry is “inactive”.

On to `COc1ccc(-c2nc3cnc(Oc4ccccc4)nc3n(CCC#N)c2=O)cc1`, for which the Potency entry is “inactive”.

For the molecule `c1ccc(CNc2ncnc3ccc(-c4cccnc4)cc23)cc1`, the Potency is 2240 nM (active).

For the molecule `CN(C)c1ncc2nc(-c3cccs3)c(=O)n(C[C@H]3CCCO3)c2n1`, the Potency result was “inactive”.

In the case of `O=c1cnc2cncnc2n1Cc1ccc(F)cc1`, the Potency entry was “inactive”.

With `CN(C)c1ncc2ncc(=O)n(C[C@H]3CCCO3)c2n1`, the Potency result is “inactive”.

For `O=c1c(-c2ccc(F)cc2)nc2cnc(Nc3ccccc3)nc2n1C[C@H]1CCCO1`, the Potency result is “inactive”.

These data come from PubChem BioAssay (NCATS).
